# In PubChem BioAssay (NCI):
# Compounds without any hit were thinned out: in the full panel of roughly 83,000, 20% have a hit.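 Single-concentration screen, 48 h exposure, 96-well plates. Endpoint: percent growth. Below 10 = active.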 Values without a mark were called inactive. Active and inactive are the calls of the source.
# Tested on: CAKI-1 renal
# Assay: NCI-60 one-dose screen, 48 h (100 = growth as untreated, 0 = no growth, -100 = all killed)
# Conditions: 10 µM unless noted
row,SMILES,growth
1,COc1ccccc1/C=C/C1=C(C)CCC(c2ccccc2OC)C1C (stereo not given),2.23% (active)
2,COc1cc(OCc2cccc(-c3ccc4c(c3)OCCO4)c2C)cc(OC)c1C=O,25.9%
3,COc1ccccc1-c1nc2ccc3[nH]ncc3c2c2c1CCCC2,21.8%
4,CC(=O)OCCOc1cc(Cl)c(Cl)cc1Cl,96.5%
5,CC1(C)CC(=O)C2=C(C1)OC(C(=O)c1ccccc1)C2c1cccc(Oc2ccccc2)c1 (stereo not given),41.6%
6,CC1OC(C(=O)N2CCN(CCO)CC2)CC1COC1CCCCC1 (stereo not given),85.3% [50 µM]
7,COc1ccccc1NC(=O)n1c(=O)cc(C)c2ccc(O)cc21,99.6%
8,COc1ccc2c(c1)C(c1c[nH]c3ccccc13)(c1c[nH]c3ccccc13)CCO2,44%
9,CC(C)(C)n1cc(-c2ccnc(NCCNS(=O)(=O)c3cccc4ccccc34)c2)c(-c2cccc(O)c2)n1,73.7%
10,COc1cc(C2=Nc3c(N)nc(N)nc3NC(c3cccc(Nc4ccnc5cc(C(F)(F)F)ccc45)c3)C2)cc(OC)c1OC (stereo not given),58.6%
11,Nc1nc(=O)n([C@H]2CC=C(CO)O2)cc1F,94.6%
12,CS(=O)(=O)c1ccc(/C(=N/NC(N)=S)c2ccc(F)cc2)cc1,94.7%
13,O=c1n(C2OC(CO)C(O)C2O)ccc2nccn12 (stereo not given),102%
14,Cc1c(N2CCCCC2)[nH]c2ccccc12,101%
15,O=C1CCc2c(sc3[nH]c(=S)n(-c4cc(C(F)(F)F)cc(C(F)(F)F)c4)c(=O)c23)C1,0.877% (active)
